A selection: hits, their analogues and other compounds. The true share with any hit is near 19%.
HT1080NT lethal: kills 2HG-producing HT-1080-NT fibrosarcoma cells; Potency, µM (series often up to 46.1 µM), for the others: top-dose activity, negative = less viability, actives largely listed as cytotoxic; HT-1080-NT fibrosarcoma viability, CellTiter-Glo ATP luminescence, 48 h; hit rate 1.6% among 360,000;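 also: NT is the 2HG producing partner of a matched IDH1 knockdown line; potency is read from the fitted curve at half-maximal effect; 0% = DMSO-treated cells and -100% = media-only wells without cells; nearly all actives have a fitted effect of over 55% in size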
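Luminescent CellTiter-Glo readout after 48 hours of compound exposure at 37 degrees C defined viability of HT-1080-NT cells. Activity was normalized to DMSO wells and cell-free media wells; concentration-response curves were fitted and assigned curve classes.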
IL1B secr inh: blocks inflammasome-driven IL-1 beta release; THP-1 LPS/ATP IL-1B secretion, AlphaLISA, 16 h; hits give low values; activity change, % at 57.5 µM; hit rate 4.7% among 360,000; AID 743279; in the data active = activity change below about -50%; inconclusive = mostly about -30% to -49%
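Secreted IL-1B measured by AlphaLISA bead assay after 16 h compound exposure of THP-1 cells; compounds (final up to 57.5 uM) added 1 h before LPS (250 ng/mL) and ATP (1.25 mM) stimulation; lower signal means less secretion.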
DT40 TDP1 no CPT: qHTS for Inhibitors of human tyrosyl-DNA phosphodiesterase 1 (TDP1): qHTS in cells in absence of CPT | DT40 Tdp1-/- hTDP1 cells, no CPT, ATP luminescence, 48 h | Potency, µM (highest dose often 46.2 µM), without a hit: at the highest dose activity change, negative = growth inhibition, actives largely listed as inhibitors | hit rate 15% among 420,000 | AID 686978, 2013; also: potency is read from the fitted curve at half-maximal effect; nearly all actives have a fitted effect of over 55% in size
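Chicken DT40 Tdp1-/- cells stably complemented with human TDP1 were seeded at 400 cells/well with DMSO in place of 20 nM camptothecin. After compound pinning, cells grew at least 48 hr at 37 °C; viability read by CellTiter-Glo luminescence.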
HT1080 IDH1KD tx: toxicity to HT-1080 IDH1 knockdown cells (counter line). HT-1080 IDH1 knockdown viability, ATP luminescence, 48 h. Potency, µM (titrated, usually from 46.1 µM), without a hit: at the top dose activity, negative = toxicity, hits mostly cytotoxic. hit rate 2% among 360,000. AID 686971;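 also: potency is read from the fitted curve at half-maximal effect; 0% = DMSO wells and -100% = cell-free medium wells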
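In this qHTS, HT-1080 cells depleted of IDH1 are exposed for 48 h at 37 °C to compound titrations. Toxicity is scored from CellTiter-Glo luminescence, with DMSO as full viability and medium alone as none.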
TDP1 cell CPT: DT40-hTDP1 cell growth loss with CPT; hit rate 12% among 420,000; Potency, µM (doses to about 46.2 µM), for the others: at the top dose activity change, negative = growth inhibition, hits mostly inhibitors; chicken DT40 Tdp1-/-;hTDP1 cells + 20 nM CPT, ATP luminescence, 48 h; also: potency is read from the fitted curve at half-maximal effect; nearly all actives have a fitted effect of over 55% in size
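Chicken DT40 Tdp1-/- cells complemented with human TDP1, 400 cells/well, exposed to compounds plus 20 nM camptothecin for at least 48 h at 37 C; viability read as ATP content by CellTiter-Glo luminescence.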
ELG1 repair inh: blocks ELG1-dependent DNA repair in HEK293T cells. HEK293T ELG1-luciferase reporter, luminescence, 16 h; DNA damage induced by 5-fluorouridine. Potency, µM (doses to about 46.1 µM), without a hit: at the top dose activity change, negative = inhibition, hits mostly inhibitors. hit rate 2.3% among 330,000. AID 504467; also: potency is read from the fitted curve at half-maximal effect; nearly all actives have a fitted effect of over 55% in size
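DMSO vehicle served as the neutral condition. Each well held 2,000 cells given 5-fluorouridine plus compound; after 16 hr at 37 °C/5% CO2, ONE-Glo was added and luciferase measured 30 min later.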
An asterisk follows results filed as active; i = inactive; u = inconclusive; x = no result shown; [ ] = another dose, or the depositor's remark. Unless noted, calls follow the shape of the dose curve; as a rule, active = well fitted curve in the direction sought with a large enough effect; inconclusive = small, poorly fitted or top-dose-only effect, or another doubt; inactive = no such curve, though single readings can be large; an effect the other way counts as inactive or inconclusive. Unless noted, % is scaled to controls: 0 for no effect and ±100 for the full control effect.

SMILES	HT1080NT lethal	IL1B secr inh	DT40 TDP1 no CPT	HT1080 IDH1KD tx	TDP1 cell CPT	ELG1 repair inh
COc1ccc(-c2cc(C(=O)N3CCCCC3)c3ccccc3n2)cc1OC	-11%	-69*	-50%	-9%	u	u
COc1ccc(S(=O)(=O)N(C)CC(=O)Nc2ccccc2C(F)(F)F)cc1Cl	-8%	13	-8%	-6%	u	-20%
Cc1cccc(N2CCN(C(=O)c3c(-c4ccccc4)noc3C)CC2)c1C	1.2µM*	32	1.5µM*	1.3µM*	2.9µM*	u
C=C1SC(Nc2c(C)cccc2C)=NC12CCCCC2	-17%	x	u	-11%	u	-1%
CCOc1ccc(CC(=O)N2N=C(C)CC2(O)C(F)(F)F)cc1 (configuration not stated)	9%	-8	5.8µM*	8%	18µM*	5%
O=c1cnc2cnc(OCc3ccccc3)nc2n1CCc1ccccc1	x	x	u	x	-16%	x
COc1ccc(C(=O)CCN2CCCCCC2)cc1	u	-4	3.2µM*	10µM*	3.2µM*	11%
Cc1ccc(/C=N/NC(=O)Cc2ccc(Cl)cc2)c(O)c1	u	65	21µM*	18µM*	16µM*	-26%
CC(C)(C)c1ccc(C(=O)C2CC2)cc1	2%	-26	0%	8%	7%	x
COc1ccc(N2CCN(C(=O)CN3C(=O)NC4(CCCc5ccccc54)C3=O)CC2)cc1 (configuration not stated)	-4%	-4	16µM*	-14%	-8%	-10%
O=C(Cc1ccc([N+](=O)[O-])cc1)c1c(O)cc(O)cc1O	4%	16	2%	6%	13%	11%
Cc1ccc(S(=O)(=O)NCCSc2nnnn2-c2ccc(Cl)c(C(=O)O)c2)cc1	x	x	-4%	x	-17%	x
Cc1ccc(Cn2c(C(C)Nc3nc(-c4ccc(F)cc4)cs3)nc3cc(Cl)c(Cl)cc32)cc1 (configuration not stated)	0%	30	u	-4%	29µM*	x
COc1ccc(Cn2c(C(=O)O)c(CNCc3ccc(SC)cc3)c3ccc(OC)cc32)cc1	x	x	5.8µM*	x	5.2µM*	x
O=C(Nc1cccc(-c2cnc3ccccc3n2)c1)c1cccc(NC(=O)c2ccco2)c1	u	60	15µM*	u	6.5µM*	10µM*
CN(C)C(=O)[C@H]1C[C@H]1[C@@H](O)[C@H](CO)NC(=O)[C@H](COCc1ccccc1)NC(=O)OC(C)(C)C	3%	22	-9%	-1%	-3%	12%
C=CCn1c(=O)[nH]c2cc(C(=O)N3CCN(c4cc(C)ccc4C)CC3)ccc2c1=O	-28%	18	u	-16%	u	-17%
Cc1cc(C2C(C#N)=C(N)Oc3n[nH]c(C)c32)c(C)s1 (configuration not stated)	u	u	u	-12%	8.2µM*	9%
Cc1cc([N+](=O)[O-])nn1CC(=O)N/N=C/c1ccc(O)cc1O	u	249	6.5µM*	u	8.2µM*	u
COc1ccc(C(OC(=O)c2cccs2)C(=O)NCC2CCCO2)cc1 (configuration not stated)	13%	-59*	-2%	5%	3.7µM*	16%
CCCCOc1ccc(NC2=NC3(CCCCC3)N=C(N)N2)cc1	u	-28	2.6µM*	u	5.2µM*	-15%
COc1cccc(C(c2nnnn2Cc2ccco2)N2CCN(c3cccc(C)c3C)CC2)c1OC (configuration not stated)	-8%	-2	26µM*	-12%	u	u
COc1ccccc1CCNc1ncnc2c1nnn2C	x	x	-28%	x	-12%	x
Cc1cccc(N2CCN(C(=O)c3cccs3)CC2)c1C	0%	-1	u	-6%	-29%	-12%
O=C(Nc1ccccc1O)c1cc(S(=O)(=O)N2CCCC2)ccc1Cl	x	x	21µM*	x	u	x
SMILES	HT1080NT lethal	IL1B secr inh	DT40 TDP1 no CPT	HT1080 IDH1KD tx	TDP1 cell CPT	ELG1 repair inh
[O-][N+](=Cc1ccccc1)c1ccc(Cl)cc1	-1%	-10	21µM*	-2%	6.5µM*	x
COC(=O)Cc1ccc(OC2(C)CCN(Cc3csc4ccccc34)C2)cc1 (configuration not stated)	-5%	23	u	-4%	u	x
Cn1c(=O)c2c(nc(NCc3cccnc3)n2Cc2cccc(C(F)(F)F)c2)n(C)c1=O	21µM*	-10	7.3µM*	2%[9.24 µM]	18µM*	u
COC(=O)c1sc(-c2ccc(Cl)cc2)cc1NC(=O)COCC(=O)O	7%	-21	-15%	0%	-9%	3%
O=C(CS(=O)(=O)c1cccc2nsnc12)Nc1ccc(F)cc1F	x	x	3%	x	-27%	x
Cc1nc(-c2ccc(NC(=O)C(C)(C)C)cc2)c(-c2ccccc2)o1	3%	-13	16µM*	5%	u	u
O=C(Cn1cnc2c(oc3ccccc32)c1=O)Nc1ccccc1C(F)(F)F	x	x	-4%	x	0%	x
CCC(=O)N(CCC(c1ccco1)C(C)C)Cc1ccccc1 (configuration not stated)	-17%	-7	u	-23%	u	2%
O=C1NC[C@H](Cc2ccc(O)cc2)N(C[C@@H]2CCCN2C[C@H](Cc2ccccc2)N2C[C@H](Cc3ccc(O)cc3)N(CC3CCCCCC3)C(=O)C2=O)C1=O	-29%	-56*	u	-18%	u	x
CC(C)(C)c1ccc(C(=O)N2CCN(c3nc4ccccc4o3)CC2)cc1	8%	16	6.5µM*	17%	9.2µM*	u
Cn1c(=O)c2c(SCC(=O)N3CCCCC3)nc(-c3ccccc3F)nc2n(C)c1=O	1%	i	u	11%	0%	15%
CCOC(=O)C1=C(N2CCCCC2)c2cc3c(n2C1=O)CCCC3	-2%	0	9.2µM*	-6%	u	u
CCOC(=O)N1CCC(NC(=O)c2ccc3c(c2)sc2nc(-c4ccccc4)cn23)CC1	-12%	-15	9.2µM*	-22%	15µM*	3%
Cc1ccc(NS(=O)(=O)c2cc(C(=O)NCCSC3CCCCC3)ccc2C)cc1	u	-57*	u	u	u	u
O=C(O)c1cccc(N2C(=O)CSC2c2ccccc2)c1 (configuration not stated)	10%	5	-7%	23%	-7%	-3%

Bioassay records from PubChem.
